Our source for the Potency values is PubChem BioAssay (NCATS).

SMILES strings stand for the structures. Inconclusive results are not listed. Activity calls are given as the source filed them. Unless noted, calls follow the shape of the dose curve; as a rule, active = well fitted curve in the direction sought with a large enough effect; inconclusive = small, poorly fitted or top-dose-only effect, or another doubt; inactive = no such curve, though single readings can be large; an effect the other way counts as inactive or inconclusive.

The nature of test [1]: qHTS for Inhibitors of the Functional Ribonucleoprotein Complex (vRNP) of Lassa (LASV) Arenavirus: LASV Primary Screen - GLuc reporter signal (AID 1347082; calls by dose curve; tested in HEK293 reporter line; also: series mostly up to about 57 µM; nearly all actives have a fitted effect of over 60% in size). On the technique in general: Quantitative high-throughput screening tests each substance at several concentrations.
The nature of test [2]: qHTS for Inhibitors of the Functional Ribonucleoprotein Complex (vRNP) of Lassa (LASV) Arenavirus: Viability assay - alamar blue signal for LASV Primary Screen (AID 1347083; calls by dose curve; tested in HEK293 reporter line; also: series mostly up to about 57 µM; nearly all actives have a fitted effect of over 80% in size).
Test [3] is described as follows: qHTS for Inhibitors of the Functional Ribonucleoprotein Complex (vRNP) of Lymphocytic Choriomeningitis Arenaviruses (LCMV): Viability assay - alamar blue signal for LCMV Primary Screen (AID 1347085; calls by dose curve; tested in HEK293 reporter line; also: series mostly up to about 57 µM; nearly all actives have a fitted effect of over 80% in size).
Test [4] deals with Nucleoprotein (Lymphocytic choriomeningitis virus (strain Armstrong)) (UniProt P09992). Nature of the test: qHTS for Inhibitors of the Functional Ribonucleoprotein Complex (vRNP) of Lymphocytic Choriomeningitis Arenaviruses (LCMV): LCMV Primary Screen - GLuc reporter signal (AID 1347086; calls by dose curve; also: series mostly up to about 57 µM; nearly all actives have a fitted effect of over 70% in size).
Test [5] in a line: qHTS of pediatric cancer cell lines to identify multiple opportunities for drug repurposing: Primary screen for TC32 cells (AID 1347089). Also: nearly all actives have a fitted effect of over 60% in size. Summed up: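 TC32 cells, 500-1,000/well in growth medium, compound-treated 48 h at 37 °C; viability from CellTiter-Glo luminescence. Primary screen: MIPE 11-point (0.78 nM–46 µM final), NPC 8-point (0.59 nM–46 µM final); confirmatory at 11-point dilutions.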

A short description of test [6]: qHTS of pediatric cancer cell lines to identify multiple opportunities for drug repurposing: Primary screen for DAOY cells (AID 1347090). Also: series mostly up to about 46 µM; nearly all actives have a fitted effect of over 55% in size. A digest of the protocol: (§1)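 Viability measured as metabolically active cells via CellTiter-Glo luminescence following 48 hours of compound exposure, 11-point dilutions in confirmatory testing. 500-1,000 cells/well plated 5 hours before dosing; controls were DMSO and 2.3 µM bortezomib.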

Test [7] in a line: qHTS of pediatric cancer cell lines to identify multiple opportunities for drug repurposing: Primary screen for A673 cells (AID 1347092). Also: nearly all actives have a fitted effect of over 45% in size. Summed up: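 A673 cells (500-1,000 cells/well) were treated 48 hours at 37 degrees C with compounds at 11-point (0.78 nM to 46 µM) or 8-point (0.59 nM to 46 µM) dilutions. Viability read by CellTiter-Glo luminescence; concentration-response curves fitted.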

Test [8] is described as follows: qHTS of pediatric cancer cell lines to identify multiple opportunities for drug repurposing: Primary screen for SK-N-MC cells (AID 1347093). Also: potency is read from the fitted curve at half-maximal effect. Summed up: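 Metabolically active cells were quantified by ATP-dependent luminescence (CellTiter-Glo, 15 min at room temperature) following 48 h treatment. Cells had been plated at 500-1,000 per well and settled for 5 h beforehand.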

A short description of test [9]: qHTS of pediatric cancer cell lines to identify multiple opportunities for drug repurposing: Primary screen for BT-37 cells (AID 1347094). Also: potency is read from the fitted curve at half-maximal effect. A digest of the protocol: (§2)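 Plated cells (500-1,000 per well, growth media) were allowed to settle for 5 hours, treated with compound dilutions for 48 hours, then lysed with CellTiter-Glo for 15 min at room temperature before luminescence reading.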

Test [10] is described as follows: qHTS of pediatric cancer cell lines to identify multiple opportunities for drug repurposing: Primary screen for NB-EBc1 cells (AID 1347095). Also: potency is read from the fitted curve at half-maximal effect. Summed up:
as §2

Test [11] can be described thus: qHTS of pediatric cancer cell lines to identify multiple opportunities for drug repurposing: Primary screen for U-2 OS cells (AID 1347096). Also: nearly all actives have a fitted effect of over 50% in size. Summed up: (§3)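 Viability after 48 h compound treatment at 37C, 500-1,000 cells/well, read as ATP luminescence with CellTiter-Glo. Primary screens used 11-point (MIPE, 0.78 nM-46 µM) or 8-point (NPC, 0.59 nM-46 µM) final concentrations; follow-up screens used 11-point dilutions.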

The nature of test [12]: qHTS of pediatric cancer cell lines to identify multiple opportunities for drug repurposing: Primary screen for Saos-2 cells (AID 1347097). Also: nearly all actives have a fitted effect of over 40% in size. Also: potency is read from the fitted curve at half-maximal effect. Summed up:
as §2

The nature of test [13]: qHTS of pediatric cancer cell lines to identify multiple opportunities for drug repurposing: Primary screen for NB1643 cells (AID 1347099). Also: nearly all actives have a fitted effect of over 50% in size. Also: potency is read from the fitted curve at half-maximal effect. A digest of the protocol:
as §2

Test [14] can be described thus: qHTS of pediatric cancer cell lines to identify multiple opportunities for drug repurposing: Primary screen for LAN-5 cells (AID 1347100). Also: potency is read from the fitted curve at half-maximal effect. A digest of the protocol: as §3
Test [15] can be described thus: qHTS of pediatric cancer cell lines to identify multiple opportunities for drug repurposing: Primary screen for Rh18 cells (AID 1347102). Also: nearly all actives have a fitted effect of over 65% in size. A digest of the protocol: as §3
Test [16] can be described thus: qHTS of pediatric cancer cell lines to identify multiple opportunities for drug repurposing: Primary screen for SJ-GBM2 cells (AID 1347091). Also: potency is read from the fitted curve at half-maximal effect. A digest of the protocol: as §1
Test [17] in a line: qHTS of pediatric cancer cell lines to identify multiple opportunities for drug repurposing: Primary screen for SK-N-SH cells (AID 1347098). Also: nearly all actives have a fitted effect of over 65% in size. Also: potency is read from the fitted curve at half-maximal effect. A digest of the protocol:
(§4)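 Cells (500-1,000/well) rested 5 h, then received compounds for 48 h; metabolically active cells were measured by CellTiter-Glo luminescence. Final concentrations spanned up to 46 µM (MIPE, 11-point) or 0.59 nM-46 µM (NPC, 8-point) in primary screens, 11-point in follow-ups.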

The nature of test [18]: qHTS of pediatric cancer cell lines to identify multiple opportunities for drug repurposing: Primary screen for BT-12 cells (AID 1347101). Also: nearly all actives have a fitted effect of over 25% in size. Also: potency is read from the fitted curve at half-maximal effect. Summed up:
as §4

Sequence of Nucleoprotein (Lymphocytic choriomeningitis virus (strain Armstrong)) (P09992 whole entry, looked up): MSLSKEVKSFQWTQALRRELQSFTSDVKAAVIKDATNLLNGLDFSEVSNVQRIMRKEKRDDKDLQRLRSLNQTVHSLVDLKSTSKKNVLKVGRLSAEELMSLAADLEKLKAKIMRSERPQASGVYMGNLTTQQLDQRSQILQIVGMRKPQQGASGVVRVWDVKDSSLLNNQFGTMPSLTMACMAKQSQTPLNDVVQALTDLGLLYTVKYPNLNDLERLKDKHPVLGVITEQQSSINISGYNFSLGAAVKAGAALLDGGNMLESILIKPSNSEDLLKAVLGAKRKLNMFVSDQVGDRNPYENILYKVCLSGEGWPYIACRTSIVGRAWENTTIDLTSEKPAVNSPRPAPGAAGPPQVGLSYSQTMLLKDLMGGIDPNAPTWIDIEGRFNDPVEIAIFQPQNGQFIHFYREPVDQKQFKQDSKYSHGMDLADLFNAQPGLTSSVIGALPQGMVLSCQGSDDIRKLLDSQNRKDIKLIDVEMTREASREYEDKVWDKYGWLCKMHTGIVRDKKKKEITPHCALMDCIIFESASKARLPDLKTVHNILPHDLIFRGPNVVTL

Regarding `CN1C2CCC(C)(C)C1CC(OC(=O)C(O)(c1cccs1)c1cccs1)C2` (configuration not stated), the Potency entry in test [1], in test [2], in test [3], in test [4], in test [5] and in test [6] was “inactive” throughout. Besides, the Potency result in test [7], in test [8], in test [9], in test [10], in test [11] and in [12] was “inactive” in each case. Moreover, the Potency entry in test [13], in test [14] and in [15] was “inactive” each time.

With `CN(C)CCc1c[nH]c2cccc(O)c12`, the Potency result in test [1], in test [2], in [3], in test [4], in test [5] and in test [6] was “inactive” each time. Besides, the Potency result in test [16], in [9], in test [10], in test [11], in test [12] and in test [18] was “inactive” in each case. Moreover, the Potency result in [15] was “inactive”. Also, the Potency in [17] was 35 µM (active); in test [14], 38.2 µM (active).

Turning to `C=CCOC(Cn1ccnc1)c1ccc(Cl)cc1Cl` (configuration not stated), the Potency result in test [1], in test [2], in test [3], in test [4], in test [5] and in [6] was “inactive” throughout. The Potency result in test [16], in test [8], in test [9], in test [10], in test [11] and in [12] was “inactive” each time. Further, the Potency result in test [17], in test [14] and in test [15] was “inactive” in each case.

As to `CNC(=O)Oc1cccc2ccccc12`, the Potency entry in test [1], in test [2], in test [3], in [4], in test [6] and in test [16] was “inactive” in each case. Besides, the Potency result in test [7], in test [8], in [9], in test [10], in [11] and in test [12] was “inactive” each time. Further, the Potency entry in [17], in [14] and in [15] was “inactive” in each case.

For `O=c1[nH]c2ccccc2n1CCCN1CCN(C(c2ccccc2)c2ccccc2)CC1`, the Potency result in test [1], in [2] and in [4] was “inactive” throughout.

As to `Oc1ccc2[nH]cc(CCCCN3CC=C(c4ccccc4)CC3)c2c1`, the Potency result in test [1], in test [2], in test [3], in [4], in test [6] and in test [11] was “inactive” each time. Moreover, the Potency entry in [12] and in [13] was “inactive” in each case. Further, the values for the Potency in test [14] and in test [18] were 11.9 µM (active) and 15.5 µM (active), respectively.

Consider `N[C@@H](Cc1cc(I)c(O)c(I)c1)C(=O)O`, for which the Potency entry in test [1], in test [2] and in [4] was “inactive” each time.

Take `CCCCCCCCC(=O)NCc1ccc(O)c(OC)c1`: the Potency result in test [1], in test [2], in test [3], in test [4], in test [5] and in test [11] was “inactive” throughout. For the same compound, the Potency result in test [18] and in [15] was “inactive” in each case. For the same compound, the Potency in test [16] was 1 nM (active); in test [8], 1 nM (active); in test [9] it was 1 nM (active); in test [10], 1 nM (active); in test [17] it was 0.0014 µM (active); in test [14], 0.001 µM (active).

Turning to `CC(=O)OC1(c2ccccc2)CCN(CCc2ccccc2)CC1`, the Potency entry in [1], in test [2], in [3], in test [4], in [5] and in test [6] was “inactive” each time. Moreover, the Potency entry in [11] and in test [13] was “inactive” each time.

As to `COc1ccc(CCN2CCC(Nc3nc4ccccc4n3Cc3ccc(F)cc3)CC2)cc1`, the Potency entry in test [1], in test [2] and in test [4] was “inactive” each time.

Regarding `CN1[C@@H]2CC[C@H]1CC(OC(=O)c1cc(Cl)cc(Cl)c1)C2` (some centres not stated), the Potency entry in test [1], in [2], in test [3], in [4], in test [5] and in test [16] was “inactive” in each case. Further, the Potency result in test [10], in test [11] and in [15] was “inactive” each time. For the same compound, the Potency in test [8] is 1 nM (active); in test [12], 75 µM (active); in test [13], 1 nM (active).

For `Nc1ccc(Cl)cc1C(=O)c1ccccc1F`, the Potency result in [1], in [2], in test [3], in [4], in test [6] and in [16] was “inactive” each time. Besides, the Potency entry in [9], in [11], in test [14], in test [18] and in [15] was “inactive” throughout.

As to `CC(C)=CCN1CC[C@@]2(C)c3cc(O)ccc3C[C@@H]1[C@@H]2C`, the Potency result in [1], in test [2], in test [3], in [4], in test [5] and in [6] was “inactive” in each case. The Potency entry in [10], in test [11], in test [17], in test [13], in [14] and in [18] was “inactive” throughout. Further, the Potency entry in test [15] was “inactive”.
